# Among all 48,000 compounds or so, about 13,000 (27%) showed an effect of 50% or more. The list shows a part of the results.
# Test system: Wolbachia pipientis
# Assay: Anti-Wolbachia Cell-Based Screen
# Assay type: functional
# Parameters: scale not given: in the data most compounds retested in dose-response had high values
# Settings: 5 µM
row,Compound,Percent Effect [%]
1,CCOC(=O)CCC(=O)N1CCC(CSCc2ccco2)CC1,-5.481
2,CCOc1cc(CNCc2cnc(C)cn2)c(Cl)cc1OC(C)C,-9.744
3,Cc1cc(C(=O)N2CCCC2CN2CCCC2)no1 (stereo unspecified),0.09079
4,CC(C)Oc1ncccc1CNC(=O)NC(C)c1cccs1 (stereo unspecified),104.4
5,CC(=O)NC[C@H]1COCc2nc3c(C)cccc3n21,4.229
6,CCS(=O)(=O)N1CCN(C(=O)C(C)C)CC2(CC(=O)N(C)C2)C1 (stereo unspecified),-2.529
7,O=C(O)c1cc(-c2ccoc2)cc(S(=O)(=O)NCc2ccccn2)c1,3.348
8,Cc1csc(C(Cc2ccsc2)NC(=O)CN(C)Cc2cccnc2)n1.Cl (stereo unspecified),118.2
9,COCCc1noc(-c2cn(Cc3ccccc3C)nn2)n1,-12.89
10,CCC[C@H]1CN(Cc2ccc(N(C)C)nc2)C[C@@H]1NS(=O)(=O)CC,9.48
11,OCCN1CCC(CNCCOCC(F)(F)F)CC1,0.8425
12,c1cnc2c(c1)nc1n2[C@@H](CNCc2nccs2)COC1,-1.802
13,Cc1c(CNC(=O)C2CCCCCN2C)oc2ccccc12 (stereo unspecified),0.5854
14,Cc1cc(NCCSc2nccn2C)n2ncnc2n1,81.57
15,Cc1ccc(S(=O)(=O)N2CCN(CCC(N)=O)CC2)s1,97.05
16,CC(C)[C@]1(O)CN(C(=O)C2(Cn3cccn3)CC2)C[C@H]1C,94.9
17,Cc1cc(NC(=O)C(C)N2CCN(c3nc(C)ns3)CC2)on1 (stereo unspecified),15.5
18,COc1ccc(C2CCCN2c2ccc(C#N)cn2)c(OC)c1 (stereo unspecified),3.649
19,CC(=O)N1CCCN(CCn2nc3ccccn3c2=O)CC1,104.1
20,Cc1ccc(OCC(=O)NS(=O)(=O)Cc2ccccc2)cc1,1.419
21,CN(Cc1cnn(C)c1)C(=O)CN1CCCC(Cn2cncn2)C1 (stereo unspecified),99.58
22,Cc1cc(C)cc(OCCC(=O)N2CCCC(n3cncn3)C2)c1 (stereo unspecified),-4.983
23,CC(=O)N[C@H]1CN(CC(=O)NCc2ccccc2C)C[C@@H]1C(C)C,-0.9175

row,Compound,Percent Effect [%]
1,O=C(c1cc2c(s1)CCOC2)N1CCCCC1Cn1cccn1 (stereo unspecified),96.86
2,C[C@@H]1CN(C(=O)Nc2cccc(OC(F)F)c2)CC(C(N)=O)O1 (stereo partly specified),-8.405
3,O=C(CN1CCc2cncnc2C1)N1CCc2sccc2C1,-26.01
4,COCCNC(=O)CN(C)CCn1nc2ccccn2c1=O,81.18
5,Fc1ccc(-c2noc(CN3CCC(c4cc[nH]n4)CC3)n2)cc1,-73.45
6,O=C(NCCCc1ccc(O)cc1)C1(O)Cc2ccccc2C1,-1.893
7,O=c1n(CCSCc2ccccc2Br)nc2ccccn12,-15.86
8,COC(=O)c1cccn1C1CCN(Cc2nc3ccccc3o2)CC1,118.1
9,COc1cccc(C2CN(CCc3ccncc3)CCO2)c1 (stereo unspecified),114.5
10,CCN1CCCC1CN(CCN(C)C)S(=O)(=O)c1ccc(C#N)cc1 (stereo unspecified),2.143
11,O=C(c1cccnc1)N1C[C@@H]2CN(CCN3CCCC3)C(=O)[C@@H]2C1,-1.372
12,Cn1c(NC(=O)CNC(=O)C2CC2)nc2cc(Cl)ccc21,-0.3531
13,Cc1nc(SC2CCN(c3sccc3C#N)C2=O)oc1C (stereo unspecified),85.81
14,COCc1nc(C(=O)N2CCCC(n3ccnc3)C2)cs1 (stereo unspecified),102.7
15,CC(=O)N1CCCCCC1C1CCN(Cc2nc(C3CC3)no2)CC1 (stereo unspecified),-6.899
16,CS(=O)(=O)c1ccc(NC(=O)CSc2ccc3c(c2)CCC3)cc1,1.625
17,CN(CCOc1cccc(CN)c1)C1CCOCC1,3.585
18,Cc1nsc(NC(=O)NC2(CN3CCOCC3)CCCCC2)n1,1.675
19,COc1ccccc1CNC1(CCO)CCOCC1,8.279
20,COC(=O)[C@H]1CCCCN1C(=O)c1cccc(-n2cccn2)c1,-1.168
21,CN(CCc1ccccn1)C(=O)Nc1cc(C(F)(F)F)c[nH]c1=O,14.36
22,Cc1ccc(OCC2CCCN(c3nc(CO)cs3)C2)cc1 (stereo unspecified),87.49
23,COC(=O)C(NC(=O)c1cc(C)ccc1C)c1cccnc1 (stereo unspecified),-6.12

row,Compound,Percent Effect [%]
1,Cc1ncsc1CN1C[C@H]2CC[C@@H]1CN(Cc1ccccc1)C2,1.915
2,CN1CCC(Cc2cccc(-c3cc(F)ccc3C(=O)O)n2)CC1,135.9
3,COc1ccc(Cc2ncc3c(n2)CN(C(=O)C(C)(C)C)C3)cc1,-16.53
4,Cc1cc2n(n1)CC(CNC1CCN(Cc3ccncc3)CC1)CN2 (stereo unspecified),3.296
5,CCOCc1cncc2c1CCN(S(=O)(=O)c1cccc(C)c1)C2,11.95
6,CCC1=N[C@@]2(CC[C@@H]3CN(S(=O)(=O)CC(C)C)C[C@@H]32)C(=O)N1C,-2.639
7,O=C(Nc1ccccc1)N1CCC2(CC(=O)N(c3ccsc3)C2)C1 (stereo unspecified),106
8,O=C(NC[C@H]1OC[C@@H](NCc2ccccn2)[C@@H]1O)c1ccncc1,-10.69
9,Cc1nnc(NC(=O)CN2CCCC(c3ccn[nH]3)C2)s1 (stereo unspecified),8.304
10,CCOC(=O)CSc1nnc(C(N)CC(C)C)o1.Cl (stereo unspecified),98.1
11,c1cc2c(cc1CN1CCN(Cc3noc(C4CC4)n3)CC1)OCO2,111.2
12,Cc1cccc2[nH]c(C3CCCN3Cc3ccc(CO)o3)nc12 (stereo unspecified),-7.499
13,O=C(Nc1ccccc1CCO)c1cccc(CN2CC[C@H](O)C2)c1,-8.564
14,O=C(C1CC1)N1CCC(Nc2nc(O)cc(-c3ccsc3)n2)CC1,99.22
15,CN1CCC(Cc2noc(-c3cccc(Oc4ncccn4)c3)n2)CC1,7.717
16,Cc1cn2c(n1)CCC(NC(=O)c1cnc(C)nc1C(C)C)C2 (stereo unspecified),1.666
17,CCNC(=O)c1ccnc(N2CCCC(COc3ccccc3C)C2)c1 (stereo unspecified),3.224
18,CCCn1cc(C(=O)NCCC(=O)NC2CCCCC2)c(C)n1,-18.08
19,CCSCCn1c(=O)n(Cc2ccc(F)cc2)c2ncc(C(=O)O)cc21,-21.36
20,CC1CCCCN1C1CN(C(=O)c2sccc2S(N)(=O)=O)C1 (stereo unspecified),5.602
21,O=C1CCOCCN1Cc1ccc(Cl)c(Cl)c1,9.877
22,CS(=O)(=O)N1CCc2nc(NC(=O)Nc3c(F)cccc3F)sc2C1,-13.59
23,COc1ccnc(N(C)Cc2c(C)noc2C)n1,0.6416

row,Compound,Percent Effect [%]
1,O=C(c1ccoc1)N1CCCN(CC2CCOc3ccccc3C2)CC1 (stereo unspecified),-7.228
2,Cc1nc(CN2CCCCC2Cn2cncn2)nc2ccccc12 (stereo unspecified),1.919
3,FC(F)(F)c1n[nH]c2c1CN(Cc1cn3ccccc3n1)CC2,10.05
4,O=C(c1cncs1)N1CCC(Cc2cnc3[nH]ccc3c2)CC1,101.1
5,NC(=O)c1ccccc1Oc1cccc(C2CCCNC2)n1 (stereo unspecified),178.3
6,CN(CCc1ccncc1)C(=O)C1CSCN1C(=O)C(C)(C)C (stereo unspecified),-12.64
7,CCOc1ncnc2c1CCN(C(=O)c1cnccn1)CC2,5.086
8,O=C(NCc1ccccc1)[C@@H]1Cc2[nH]cnc2CN1CC1CC1,2.59
9,CC(c1nc(C2CC2)no1)N1CCN(Cc2ccsc2)CC1 (stereo unspecified),3.758
10,CNc1nccc(C2CCCCN2Cc2cnn3cccnc23)n1 (stereo unspecified),117.1
11,Cc1ccc(NC(=O)N2CCC(NC(=O)c3ccc(C)o3)CC2)cc1,-6.266
12,O=C(NCc1cccc(C(F)(F)F)c1)C(c1cccnc1)N1CCCC1 (stereo unspecified),-10.57
13,CCc1n[nH]c(C2CN(C(=O)c3ccc4c(c3)CCC4)CCO2)n1 (stereo unspecified),79.95
14,CCc1cc(NC(=O)C2CCCN(C(=O)c3ccncc3)C2)[nH]n1 (stereo unspecified),100.1
15,O=C(NCCSC1CCCC1)c1cc(C2CC2)on1,6.284
16,CCNc1cc2c(nn1)CCN(C(=O)c1ccc(NC3CC3)nc1)C2,18.68
17,CS(=O)(=O)NCCCNC(=O)c1cccnc1O,-1.609
18,COC1CCN(C(=O)C2CC(=O)N(c3ccccc3Br)C2)CC1 (stereo unspecified),-10.75
19,Cc1oncc1C(=O)N1CC[C@H]2[C@H]1CCN2S(C)(=O)=O,102.2
20,OCC1CCN(Cc2cc3c(cc2Br)OCCO3)CC1,-6.909
21,CNC(=O)[C@H]1C[C@@H]2CN(C(=O)c3occc3C)C[C@@H]2N1S(C)(=O)=O,100.3
22,COc1ccc(CC(=O)N2CCCC2Cn2cccn2)cc1F (stereo unspecified),2.407
23,O=C(NCC1(O)CCSC1)c1ccn(-c2ccccc2F)n1 (stereo unspecified),-10.8

row,Compound,Percent Effect [%]
1,Cc1nc(C2CCN(CC(=O)NC3CC3)CC2)cc(N2CCOCC2)n1,-4.261
2,Cn1cnc(-c2nc(C(=O)NCCN3CCCC3)c3ccccn23)c1,-11.17
3,Cc1nc2c(c(NCCNC(=O)C(C)C)n1)Cc1ccccc1OC2,89.1
4,O=C(NCc1nncn1C1CC1)C1(c2ccccc2)CCOCC1,1.62
5,COc1nccnc1N1CCN(Cc2cccc(C)c2)C(=O)C1,-1.846
6,Cc1ccc(C(=O)N2CCCC(Cn3cc(C(C)(C)N)nn3)C2)s1 (stereo unspecified),-58.84
7,Cn1cc(NC(=O)CCc2ccsc2)ccc1=O,-1.148
8,COc1cccc(CN(C)C(=O)CCC(=O)c2ccc(Cl)cc2)c1OC,-4.229
9,COc1c(F)cccc1C(=O)NC(C)c1cnn(C)c1 (stereo unspecified),2.584
10,Cc1nccn1-c1ncccc1CNC(=O)c1ccc(O)nc1,-1.557
11,COc1c(CNCc2cccc(Cn3cccn3)c2)c(C)nn1C,134.9
12,Cl.O=C(NC[C@@]1(COc2cnccn2)C[C@@H](O)[C@@H](O)C1)C1CCCC1,-8.405
13,Cn1nc(C2CN(C(=O)c3cscn3)C2)c2nccnc21,-8.374
14,Cn1ncc2c(NCCOc3ccc(F)cc3)nc(C3CCCC3)nc21,8.04
15,COCc1ccccc1CNCc1c(C)nn(C)c1N(C)C,5.243
16,CN(CC(=O)NCCc1ccccn1)C(=O)c1cccs1,94.6
17,Cc1nn(C)c(C)c1C1CCCN1c1ncnc2[nH]ccc12 (stereo unspecified),1.551
18,COc1ccccc1CC1CCCN(CC(N)=O)C1 (stereo unspecified),-5.386
19,Cc1nc(C2CCCN2Cc2ccc(S(=O)(=O)N(C)C)o2)no1 (stereo unspecified),115.8
